Compound activity as filed in PubChem.
Compounds with a hit are over-represented: about 10% of the library has one in this group of screens.
12-hLO inh: inhibitors of human 12-lipoxygenase (ALOX12); Potency, µM (series often up to 57.1 µM), for inactives: top-dose activity change, negative = inhibition, actives largely listed as inhibitors; 0.12% of 150,000 active; purified 12-hLO, xylenol orange hydroperoxide absorbance; AID 1452; active = well fitted inhibition curve with a large enough effect; inconclusive = small, poorly fitted or top-dose-only effect; also: potency is read from the fitted curve at half-maximal effect; nearly all actives have a fitted effect of over 55% in size
Target sequence (P18054 whole entry, looked up): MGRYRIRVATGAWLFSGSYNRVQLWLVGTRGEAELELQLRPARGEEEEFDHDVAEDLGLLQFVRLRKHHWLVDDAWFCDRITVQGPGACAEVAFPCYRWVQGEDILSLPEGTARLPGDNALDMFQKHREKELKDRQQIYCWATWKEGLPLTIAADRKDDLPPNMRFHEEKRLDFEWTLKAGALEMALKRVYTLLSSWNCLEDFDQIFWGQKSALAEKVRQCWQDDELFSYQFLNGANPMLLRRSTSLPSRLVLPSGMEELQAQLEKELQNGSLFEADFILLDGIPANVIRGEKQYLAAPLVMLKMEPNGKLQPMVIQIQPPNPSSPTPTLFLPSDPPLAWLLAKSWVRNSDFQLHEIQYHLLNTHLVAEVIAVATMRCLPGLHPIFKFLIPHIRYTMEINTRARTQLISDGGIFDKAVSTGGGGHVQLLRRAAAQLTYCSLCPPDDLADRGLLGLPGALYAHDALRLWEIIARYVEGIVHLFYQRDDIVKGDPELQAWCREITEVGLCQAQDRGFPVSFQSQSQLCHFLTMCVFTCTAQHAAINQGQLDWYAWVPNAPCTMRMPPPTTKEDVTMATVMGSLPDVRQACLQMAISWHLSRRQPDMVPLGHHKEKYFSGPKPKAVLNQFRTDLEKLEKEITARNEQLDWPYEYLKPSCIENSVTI
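Xylenol orange chromogenic assay: hydroperoxide from 12hLO oxidises Fe(II), giving red-shifted Fe(III)-XO absorbance. Conditions: 150 nM enzyme, 40 uM arachidonic acid, 25 mM Hepes pH 7.0, 0.01% Triton X-100, 30 min, room temperature.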
Lamin A splicing: LMNA splicing modulation. Potency, µM (top dose mostly 46.1 µM), for the others: at the highest dose ratio change, negative = inhibition, hits mostly inhibitors. 0.01% of 200,000 active. AID 1487. HeLa LMNA splicing GFP/RFP minigene ratio, 48 h; active = well fitted inhibition curve with a large enough effect in the signal ratio, with a control signal flat, not every such curve was filed as active; inconclusive = small, poorly fitted or top-dose-only effect, or effect the other way, or a change in a side signal; the % refers to the signal ratio; also: potency is read from the fitted curve at half-maximal effect
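Read-out is the ratio of GFP to DsRed2 object intensity, acquired by 488 nm laser-scanning cytometry on HeLa lamin A-EGFP minigene reporter cells. Compound incubation 48 hrs at 37 °C in Opti-MEM with 2% FBS; DMSO 0.5% final.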
PNC inhibitor: blocks assembly of the perinucleolar compartment; activity change (PNC), negative = inhibition, % at 10 µM; 3.1% of 140,000 active; PC3M PTB-GFP, PNC prevalence imaging, 16 h; stronger effect = lower value;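 active = readout at or below -70, meaning at least 70% loss of cells showing the perinucleolar compartment, a nuclear body marking cancer cells; inconclusive = readout between -30 and a set limit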;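 also: plate controls were DMSO wells for no effect and camptothecin positive control wells for full effect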
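PC3M cells stably expressing PTB-GFP, 750–1000 cells/well, treated 16 h at 37 °C with compound (23 nl of library stock), in duplicate. After paraformaldehyde fixation and Hoechst stain, imaged at 20x; PNC prevalence scored by image analysis.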
HPGD inh: blocks human HPGD enzyme activity | 4.3% of 150,000 active | Potency, µM, for inactives: at the highest dose activity change, negative = inhibition, hits mostly inhibitors | AID 894 | P15428 | purified HPGD, NADH fluorescence kinetic, PGE2 substrate; also: potency is read from the fitted curve at half-maximal effect
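NADH formation kinetics: reaction with 30 uM PGE2 and 1 mM NAD+ (final), 20 nM enzyme, Tris-HCl pH 8 with Tween 20, after 15 min compound preincubation at room temperature. Fluorescence change, last versus first of five reads.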
ALDH1A1 block: inhibitors of human aldehyde dehydrogenase 1A1; P00352; Purified ALDH1A1, NADH fluorescence, propionaldehyde substrate; Potency, µM (doses to about 75.3 µM), for the others: top-dose activity, negative = inhibition, hits mostly inhibitors; 7.3% of 220,000 active; AID 1030;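 also: potency is read from the fitted curve at half-maximal effect; plate controls were no enzyme wells and a reference inhibitor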
Active calls of the source: *; ? = inconclusive; / = not tested or not shown; [ ] = remark or other dose. Unless noted, calls follow the shape of the dose curve; as a rule, active = well fitted inhibition curve with a large enough effect (not every such curve was filed as active); inconclusive = small, poorly fitted or top-dose-only effect, or another doubt; inactive = no such curve, though single readings can be large or run the other way. Unless noted, % is scaled to controls: 0 for no effect and ±100 for the full control effect.

SMILES	12-hLO inh	Lamin A splicing	PNC inhibitor	HPGD inh	ALDH1A1 block
COc1ccc(CC(=O)NCC2COc3ccccc3O2)cc1 (stereo not drawn)	/	8%[46 µM]	/	/	?
CCN1CCN(S(=O)(=O)c2cc(OC)ccc2OC)CC1	8%	2%	-15	-4%	-11%
FC(F)Oc1ccc(NC(=S)NNc2ccnc3cc(Cl)ccc23)cc1	/	4%[46 µM]	/	/	8.9µM*
Cc1cc(C)nc(Sc2nc(C)nc3c2oc2ccccc23)n1	1%	?	128	32µM*	?
CCC(=O)NCc1ccc2[nH]c(C)cc2c1	/	/	/	/	-3%
CCOc1ccccc1C1C(C#N)=C(N)SC(N)=C1C#N	-24%	?	4	-17%	5%
COc1ccc(-c2nnc(SCc3nnc(-c4ccccc4)o3)n2-c2ccccc2)cc1	2%	2%	?	7.9µM*	-2%
O=C(Nc1nccs1)c1cc(-c2ccccc2)nc2ccccc12	0%	?	54	18µM*	-7%
O=C(c1ccncc1)N1CCN(C(=O)c2cccs2)CC1	1%	-5%	-5	0%	10%
COc1ccc(Cc2nnc(NC(=O)C(C)(C)C)s2)cc1	/	?	/	/	1%
CCOC(=O)c1sc(NC(=O)CSc2nnc(-c3ccco3)n2CC)c(C(=O)OCC)c1C	-2%	7%	13	?	?
Cn1c(=O)c2cc(S(=O)(=O)NC(C(=O)N3CCCCCC3)c3ccccc3)ccc2n(C)c1=O (stereo not drawn)	-4%	2%	?	-8%	3.2µM*
C=CCNC(=O)N1CCc2nc(COc3ccccc3)c3c(c2C1)CO[C@@H](C)C3	1%[11.4 µM]	-1%[9.22 µM]	/	3%	16%[13.5 µM]
N#CCc1ccc(NC(=O)/C=C/c2ccc([N+](=O)[O-])o2)cc1	/	?	/	/	20µM*
CN1CCN(c2ncc3ncc(=O)n(C4CC4)c3n2)CC1	/	6%	/	/	?
Cc1ccc(C)c(NS(=O)(=O)c2cc3c(cc2C)n(C)c(=O)c(=O)n3C)c1	/	9%[46 µM]	/	/	/
C/C(=N/NC(N)=S)c1ccc(Br)s1	/	?	/	/	22µM*
Cc1ccc(S(=O)(=O)NCc2ccc(C(=O)N3CCN(Cc4ccccc4)CC3)cc2)cc1	-3%	?	-21	-2%	11µM*
Oc1cc2c(cc1C(c1ccc(Cl)c(Cl)c1)N1CCCC1)OCO2 (stereo not drawn)	/	/	/	/	0.79µM*
Cc1cc2ncc(-c3ncc(C(F)(F)F)cc3Cl)cn2n1	2%	-2%	-81*	-6%	7%
CCNc1ncc2nc(-c3ccc(Cl)cc3)c(=O)n(C3CC3)c2n1	-3%	/	/	?	?
CCN(CC(=O)NCc1ccccn1)S(=O)(=O)c1ccc(Cl)cc1	0%	-2%	?	22µM*	?
COc1ccc(N=C2C(=O)Nc3c(C)cccc32)cc1	-8%	17%	37	0%	14µM*
COCCNC(=O)c1ccc(NC(C)=O)cc1	-2%	3%	-21	20µM*	-2%
CCOC(=O)c1cnc(SCc2cccc3ccccc23)nc1N	6%	?	2	28µM*	?
SMILES	12-hLO inh	Lamin A splicing	PNC inhibitor	HPGD inh	ALDH1A1 block
COc1cccc(-c2cc(C(=O)O)no2)c1	-1%	25%	-1	5.6µM*	0.56µM*
NNC(=O)CSCc1nc(-c2ccc(Cl)cc2)cs1	/	?	/	/	0.71µM*
O=C(O)c1c2c(c(O)c3c1CN(C1CCCCC1)CO3)OCN(C1CCCCC1)C2	-5%[11.4 µM]	/	/	-13%	1%[13.5 µM]
Cc1cc(C)n2nc(SCc3nnc(SCc4ccccc4Cl)s3)nc2n1	0%	-6%	?	28µM*	8%
CC(=O)[C@H](CC(C)C)NC(=O)[C@@H](CC(C)C)NC(=O)[C@H](CC(C)C)NC(=O)OCc1ccccc1	-2%	/	/	-2%	-1%
O=c1c(N2CCN(c3cccc(C(F)(F)F)c3)CC2)csc2ccccc12	/	22%[46 µM]	/	/	/
O=C(NCC(F)(F)F)Nc1cccnc1	-1%	-5%	-100*	-19%	7%
CCCOc1ccc(CSc2nnc(CCC)n2N)cc1	3%	-3%	23	-23%	8%
Cc1ccc(NC(=O)CCNS(=O)(=O)c2ccc3c(c2)oc(=O)n3C)c(C)c1	-7%	-2%	-12	-1%	-8%
CCCC(C(=O)NC1CCCC1)N(C(=O)Cn1nnc(-c2ccc(C)o2)n1)C1CCCC1 (stereo not drawn)	-10%	7%	?	?	25µM*
CCOc1ccc(Nc2sc(C(=O)c3ccc4c(c3)OCO4)c(N)c2S(=O)(=O)c2ccc(C)cc2)cc1	/	-1%[46 µM]	/	/	/
COC(=O)Cc1c(C)[nH]n(-c2cc(Cl)cc(Cl)c2)c1=O	/	/	/	/	7.1µM*
COc1ccc(C(=O)/C(C#N)=N/Nc2cccc([N+](=O)[O-])c2)cc1	/	-2%[1.84 µM]	/	/	?
COc1ccc2c(c1)OC(=O)CC2c1ccccc1C (stereo not drawn)	-3%[0.00818 µM]	/	/	-7%	-7%[120 µM]
COc1cc(-c2nnc(SCC(=O)c3ccc(C)cc3)o2)cc(OC)c1OC	1%	-19%	?	-6%	28µM*
CC(=O)N1CCc2cc(CNS(=O)(=O)c3ccc(Cl)s3)ccc21	/	-11%[46 µM]	/	/	/
Cn1cccc1C(=O)N1CCC2(CCCN(Cc3nccs3)C2)CC1	1%	/	/	-1%	-3%
Cc1ccc(-c2nn3c(C)nnc3s2)cc1NC(=O)c1ccc(OC(C)C)cc1	-16%	1%	?	1.1µM*	13µM*
NCC1O[C@@H](OC2C(N)CC(N)C(O)C2O[C@@H]2OC(CO)C(O)C2O)C(N)C(O)C1O (stereo partly drawn)	3%	/	/	-4%	6%
CCOC(=O)c1cc(S(=O)(=O)Nc2cc(OC)ccc2OC)[nH]n1	/	5%[46 µM]	/	/	/
c1ccc(-n2c(SCc3ccncc3)nnc2-c2ccco2)cc1	-6%	?	-6	-11%	10µM*
COC(=O)c1ccccc1O	1%	?	/	-2%	-1%
CNC(=O)c1cc2cccc(OC)c2oc1=O	-4%	10%	?	-11%	-14%
COC(=O)c1ccc(Nc2cc(C)nc3ncnn23)cc1	1%	-8%	17	/	-8%
Cc1ccccc1CN1CCN(CC(=O)NCc2ccccc2Cl)C1=O	/	8%[46 µM]	/	/	/
